CHX counter: affects cycloheximide protein synthesis inhibition readout, counter-screen; max response, %; cell reporter, cycloheximide protein synthesis inhibition counterscreen; actives 12% (n = 300,000); AID 2314; in the data active = max response mostly above about 13%, no sharp cut-off; inactive = mostly below about 14%; note: read at 38.3 µM for the half of the compounds with a filed dose; 0% is about no effect
AMA1-RON2 inh: inhibitors of Plasmodium falciparum AMA1-RON2 interaction; AID 720542; actives 0.2% (n = 360,000); AlphaScreen AMA1-biotinylated RON2 peptide binding; Potency, µM (highest dose often 58.2 µM), for inactives: top-dose activity change, negative = inhibition, hits mostly inhibitors; active = well fitted inhibition curve with a large enough effect; inconclusive = small, poorly fitted or top-dose-only effect; inactive = no such curve, though single readings can be large or run the other way;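 note: potency is the fitted concentration of half-maximal effect; 0% = vehicle wells and -100% = peptide control; nearly all actives have a fitted effect of over 45% in size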
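AMA1 (3D7) with his tag at 25 nM final met compounds first, then biotinylated RON2 peptide at 25 nM; detection used donor plus acceptor beads, 10 µg/mL apiece, read by AlphaScreen after 30 min at room temperature.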
MARV entry inh: inhibitors of Marburg virus binding or cell entry | Marburg virus pseudotyped entry inhibition, cell reporter | Potency, µM (series often up to 37.8 µM), for inactives: at the top dose activity change, negative = inhibition, most hits filed as inhibitors | actives 1.8% (n = 300,000) | AID 540276; calls by dose curve; tested in HEK293 cells; note: potency is the fitted concentration of half-maximal effect; % is set by controls: 0 for no effect and ±100 for the full control effect
Shiga toxin inh: blocks Shiga toxin action in Vero cells | actives 9.2% (n = 290,000) | Vero cells, Shiga toxin protein synthesis inhibition reporter | inhibition, % at 38.7 µM; in the data active = inhibition mostly above about 28%, no sharp cut-off; inactive = mostly below about 43%; note: 0% is about no effect
LASV entry inh: Lassa virus entry inhibition | Lassa virus pseudotype entry inhibition, cell reporter | Potency, µM (highest dose often 37.9 µM), inactives show at the highest dose activity change, negative = inhibition, most hits filed as inhibitors | actives 1.2% (n = 300,000) | AID 540256; calls by dose curve; tested in HEK293 cells; note: potency is the fitted concentration of half-maximal effect; % is set by controls: 0 for no effect and ±100 for the full control effect; nearly all actives have a fitted effect of over 50% in size
Numbers without * were called inactive; ? = inconclusive; . = not tested or not shown; [ ] = remark or other dose. Only a selection was taken, and hits are over-represented in it overall.

SMILES | CHX counter | AMA1-RON2 inh | MARV entry inh | Shiga toxin inh | LASV entry inh
CCN1CCN(C(=O)CN(CC)S(=O)(=O)c2ccc(F)cc2)CC1 | -2 | 15% | 11% | -18 | 14%
O=c1[nH]c(-c2ccccn2)nc2sc(-c3ccccc3)cc12 | 49* | 120% | ? | 118* | 2.2µM*
CC(=O)Nc1cccc(-c2ccnc3c2CC(C)(C(=O)Nc2ccc(Cl)cc2)O3)c1 (stereo not drawn) | . | 6% | . | . | .
CCC(=O)Nc1ccc(NC(=S)NC(=O)/C=C/c2ccco2)cc1 | -3 | 85% | ? | . | -14%[46.1 µM]
O=C1c2ccccc2C(=O)N1c1nc(-c2cccs2)cs1 | 8 | -4% | 10%[46.1 µM] | 10 | 12%
Cc1ccc(C)c(CSc2nc3ncccc3[nH]2)c1 | . | . | . | . | 7%[46.1 µM]
Cc1noc(-c2ccc(-c3noc(-c4ccccc4)n3)cc2)n1 | . | . | . | . | 2%[46.1 µM]
CC(C)(C)NC(=S)NNC(=O)c1ccc2ncccc2c1 | 21* | 103% | ? | 47* | 21%[46.1 µM]
Nc1ccc2ccccc2c1N=Nc1ccccc1 | . | 18µM* | 1%[46.1 µM] | . | ?
CCCCCC(=O)NC(=S)Nc1cccc(C(C)=O)c1 | 23* | 1% | ? | 32* | 6%[46.1 µM]
CN(C)c1ccc(C(CN)c2c[nH]c3ccccc23)cc1 (stereo not drawn) | 10 | ? | . | 21 | .
CSc1ccc(/C=N/NC(=O)c2cccs2)cc1 | 52* | 26% | ? | 66* | ?
CCCCOC(=O)N/N=C/C=C/c1ccccc1 | 21* | 7% | ? | 13* | -28%
CS(=O)(=O)N1N=C(c2cccs2)CC1c1ccc(F)cc1 (stereo not drawn) | 33* | 0% | . | 51 | .
CC1CCc2c(sc(NS(=O)(=O)c3ccccc3)c2C(=O)OC(C)C)C1 (stereo not drawn) | -2 | -2% | -23% | -3 | -1%
CSc1nsc(SCC(=O)Nc2ccc(F)cc2F)n1 | 32* | 2% | ? | 52* | 20%
CNc1oc(-c2ccc(OCc3ccccc3)cc2)nc1C#N | 24* | -15% | -21% | 38 | 7%
Cc1ccccc1NC(=O)c1ccc(S(=O)(=O)N(C)C)cc1 | -1 | 11% | . | -2 | .
CCOC(=O)/C=C1\Nc2ccccc2OC1=O | 21* | 13% | -7% | 11 | 1%
CC=CCCN1C=C(C(=O)OCC)C(c2ccccc2)NC1=O (stereo not drawn) | . | . | 41%[14.2 µM] | . | .
O=C(NCCCN1CCCC1=O)Nc1cc(Cl)ccc1Cl | -4 | 7% | . | 10 | .
COc1ccc(O)c(/C=N/Nc2nc(C)cc(-c3ccccc3)n2)c1 | . | -9% | ? | . | 2%
Nc1nonc1C(=O)OCC(=O)c1ccc(Cl)cc1 | -3 | -5% | 16% | -10 | -6%
C/C(=N\NC(=O)c1c(Cl)cnn1C)c1cccnc1 | 39* | 44% | . | 56* | .
Cc1cccc(C)c1OCCn1c(C2CC(=O)N(Cc3ccc(F)cc3)C2)nc2ccccc21 (stereo not drawn) | . | . | 3%[46.1 µM] | . | ?
SMILES | CHX counter | AMA1-RON2 inh | MARV entry inh | Shiga toxin inh | LASV entry inh
CCOC(=O)N1CCC(NS(=O)(=O)c2cc(Br)cc3c2N(C(=O)CC)CC3)CC1 | 6 | -6% | ? | -10 | ?
Cc1sc(NC(=O)c2c(F)cccc2F)nc1-c1ccccc1 | 10 | -5% | ? | 14 | ?
CCn1nc(C(=O)Nc2ccc3nc(C)sc3c2)c2ccccc2c1=O | 19* | 4%[2.32 µM] | 7% | 30 | -58%
Cc1ccc([C@H]2C[C@H](c3cccs3)n3nc(N)nc3N2)cc1 | . | . | 5% | . | .
COc1ccc(Nc2nc(-c3cccc(OC)c3O)nc3ccccc23)cc1 | 33* | -24% | . | 50* | .
CCOC(=O)C1CCN(c2cc3c(cc2NC(=O)c2ccc(Cl)cc2)n(C)c(=O)n3C)CC1 | . | . | 8%[46.1 µM] | . | -1%[46.1 µM]
Cc1onc(-c2ccccc2Cl)c1-c1nc(-c2ccccn2)no1 | 2 | 15% | ? | -2 | ?
CCC(NC(=O)CCc1nnc(-c2cc(C)on2)o1)C12CC3CC(CC(C3)C1)C2 (stereo not drawn) | 18* | -10% | 3% | 30 | 0%
O=C1NC[C@H](CCCCN2C[C@H](Cc3ccccc3)N(Cc3ccccc3)C(=O)C2=O)N(CCc2ccccc2)C1=O | . | 6% | . | . | .
Cc1cccc(OCC(=O)Nc2sc3c(c2C#N)CCC3)c1 | 21* | -8% | 30% | 60* | 17%
CSC1=N/C(=C\c2ccc(F)cc2)C(=O)S1 | 8 | -7% | ? | -17 | ?
O=C(CCN1C(=O)NC2(CCCC2)C1=O)Nc1ccc(-c2nc3ccccc3s2)cc1 | . | -2% | ? | . | ?
Cc1ccsc1/C=N/N=C/c1sccc1C | 48* | -9% | . | . | .
CSc1ccc(/C=C/C(=O)OCC(=O)N2CCCCCC2)cc1 | . | -1% | 13% | . | 5%
CCN(CC)S(=O)(=O)c1cccc(NC(=O)CC2CCCC2)c1 | -3 | -3% | 2%[46.1 µM] | 23 | ?
Cc1cccc(N2C(=O)N(CC(=O)C(C)(C)C)c3ccccc3S2(=O)=O)c1C | . | . | . | . | -15%[46.1 µM]
CCn1c2ccccc2c2cc(NC(=O)C(=O)N3CCOCC3)ccc21 | 35* | -22% | ? | 86* | 6%
O=C(NCc1ccncc1)C(=O)Nc1nccs1 | 1 | 57% | 2%[46.1 µM] | 16 | 4%[46.1 µM]
CSCC[C@H](NC(=O)[C@@H]1Cc2ccccc2CN1)C(=O)Nc1ccc2c(c1)OCO2 | 48* | 76% | 12%[46.1 µM] | 34 | ?
Cc1ccc(-c2nnn(CC(=O)N3CCCCC3)n2)o1 | 18* | 0% | . | 71* | .
Cc1ccc(/C(N)=N/OC(=O)CCC2CCCCC2)cc1 | 14* | 31% | ? | 38 | -3%
Cc1cc(/C=C2\SC(=S)NC2=O)c(C)n1-c1ccc(O)cc1 | 38* | 46% | . | 52* | .
Cc1ccc(NC(=O)CSc2nccn2Cc2ccccc2)cc1C | 48* | -22% | 0% | 99 | ?
Cc1cnc(NC(=O)CSc2nnc(-c3ccccc3)o2)s1 | 41* | 20% | ? | 44* | -15%
COc1ccc2nc(NC(=O)C(NS(=O)(=O)c3cccc4nsnc34)C(C)C)sc2c1 (stereo not drawn) | -4 | 31% | -2% | -9 | .
SMILES | CHX counter | AMA1-RON2 inh | MARV entry inh | Shiga toxin inh | LASV entry inh
CC(C)C(=O)Nc1nnc(SCc2cccc(F)c2)s1 | 14* | -4% | . | 49* | .
Cc1csc(NC(=O)CSc2ccccc2F)n1 | 37* | -4% | ? | 84* | ?
O=C(NCc1ccccc1)c1cc(-c2cccc(O)c2)on1 | 25* | 8% | . | 61* | .
Cc1ccc2c(c1)/C(=C/c1ccc(F)cc1)C(=O)N2 | 2 | -10% | . | -8 | .
Cc1nc(NC(=O)c2ccccc2)sc1-c1csc(Nc2cccc(Cl)c2)n1 | 19 | . | 0% | 56 | .
CCCC[C@@H](C)[C@@H](OC(=O)C[C@@H](CC(=O)O)C(=O)O)[C@H](C[C@@H](C)CCCCCC[C@@H](O)C[C@H](O)[C@H](C)N)OC(=O)C[C@@H](CC(=O)O)C(=O)O | -4 | . | . | -12 | .
CCOC(=O)CSc1ncc(-c2ccccc2)cn1 | 14 | 15% | 22% | 71 | -26%
